# High-throughput results (PubChem BioAssay)
# Hits are enriched below; roughly 2.3% of the tested compounds scored in any of these assays.
# Pf Dd2 inh = blocks growth of Plasmodium falciparum Dd2 parasites. P. falciparum Dd2 growth, SYBR Green, 72 h; hits give low values. activity change, % at 10 µM. hit rate 2.3% among 94,000; in the data active = activity change below about -80%
# C diff growth = blocks growth of Clostridium difficile; AID 1259249; hit rate 0.25% among 86,000; growth activity, negative = inhibition, % at 16 µg/mL (by protocol); Clostridium difficile clinical isolate growth, OD600, 24 h; hits give low values;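 active = mean growth activity at or below -80% and every replicate also at or below -80%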
# Hits are given with their value; i = inactive; nt = no result shown.
SMILES,Pf Dd2 inh,C diff growth
O=C(Cc1ccncc1)N1CC[C@@H]2[C@@H](CO)Nc3ccc(-c4cccc(F)c4)cc3[C@@H]21,-92.0,i
C[C@@H]1CN([C@@H](C)CO)S(=O)(=O)c2ccc(-c3cccc(C(=O)N(C)C)c3)cc2O[C@H]1CN(C)C,i,i
CCCN1C[C@@H](C)[C@H](OC)CN(C)C(=O)c2ccc(NC(=O)c3cccc(F)c3)cc2OC[C@H]1C,-87,nt
CCCNC(=O)N(C)C[C@@H]1Oc2cc(-c3ccccc3F)ccc2S(=O)(=O)N([C@H](C)CO)C[C@@H]1C,i,i
O=C(C[C@@H]1C[C@H]2c3cc(NC(=O)NC4CCCC4)ccc3O[C@H]2[C@H](CO)O1)NCc1ccc2c(c1)OCO2,i,i
CCCNC(=O)N1[C@H](C#N)[C@@H](c2ccccc2C2=CCCC2)[C@@H]1CO,-89,i
COc1ccc2c3c(n(C)c2c1)[C@@H](CO)N(C(=O)CN(C)C)CC31CCN(C(=O)CN(C)C)CC1,i,i
O=C(Nc1ccc(F)cc1)N1CCCCN2[C@H](C1)[C@@H](c1ccc(-c3cccc(F)c3)cc1)[C@@H]2CO,i,i
C[C@H](CO)N1C[C@H](C)[C@@H](CN(C)C(=O)NC2CCCC2)Oc2ncc(-c3ccccc3)cc2C1=O,i,i
C[C@H](CO)N1C[C@H](C)[C@@H](CN(C)CC2CC2)Oc2ccc(NC(=O)Nc3cccc4ccccc34)cc2CC1=O,-86.3,i
COc1ccc(NC(=O)N(C)C[C@H]2OCCCC[C@H](C)Oc3ccc(NC(=O)Cc4ccccc4)cc3C(=O)N([C@H](C)CO)C[C@H]2C)cc1,-87.3,i
CC(=O)N(C)C[C@H]1Oc2cc(-c3ccccc3C)ccc2S(=O)(=O)N([C@@H](C)CO)C[C@@H]1C,i,i
COc1ccc(CN(C)C[C@H]2Oc3ccc(NS(=O)(=O)c4ccc(Cl)cc4)cc3CC(=O)N([C@H](C)CO)C[C@@H]2C)cc1,i,i
C[C@@H]1CN([C@H](C)CO)C(=O)c2cccc(NC(=O)CCCCCC(=O)Nc3ccccc3N)c2O[C@@H]1CN(C)S(=O)(=O)c1ccc(F)cc1,i,i
C[C@@H]1CCCCO[C@H](CN(C)S(=O)(=O)c2ccccc2)[C@@H](C)CN([C@H](C)CO)C(=O)c2cc(NC(=O)Nc3cccc4ccccc34)ccc2O1,i,i
CCC(=O)N1CC[C@H]2[C@H](CO)Nc3ccc(-c4cccc(C#N)c4)cc3[C@H]21,i,i
C[C@@H]1CN([C@@H](C)CO)C(=O)c2cc(NC(=O)Nc3ccc(C(F)(F)F)cc3)ccc2O[C@@H](C)CCCCO[C@H]1CN(C)S(=O)(=O)c1ccc(Cl)cc1,i,i
C[C@H](CO)N1C[C@H](C)[C@@H](CN(C)Cc2ccc(Oc3ccccc3)cc2)Oc2ccc(NC(=O)CCN3CCOCC3)cc2C1=O,i,i
C[C@@H]1CN([C@H](C)CO)C(=O)c2cc(NC(=O)C3CCCCC3)ccc2O[C@@H](C)CCCCO[C@H]1CN(C)Cc1ccncc1,i,i
COc1cccc(S(=O)(=O)Nc2ccc3c(c2)[C@H]2C[C@@H](CC(=O)NCCc4ccccc4)O[C@@H](CO)[C@H]2O3)c1,i,nt
C[C@H]1CCCCO[C@H](CN(C)S(=O)(=O)c2ccc(F)cc2)[C@@H](C)CN([C@@H](C)CO)C(=O)c2cc(NC(=O)Nc3ccc4c(c3)OCO4)ccc2O1,i,i
C[C@H]1CN([C@@H](C)CO)C(=O)CCCn2nncc2CO[C@@H]1CN(C)C(=O)CCCN(C)C,i,nt
C[C@@H]1CN([C@H](C)CO)C(=O)c2cc(C#CCc3ccccc3)cnc2O[C@H]1CN(C)CC1CCCC1,-94,i
C[C@H]1CCCCO[C@H](CN(C)S(=O)(=O)c2cccs2)[C@@H](C)CN([C@@H](C)CO)C(=O)c2cc(NS(=O)(=O)c3ccccc3)ccc2O1,i,i
C[C@@H]1CCCCO[C@H](CN(C)S(=O)(=O)c2cccs2)[C@H](C)CN([C@H](C)CO)C(=O)c2cc(NS(=O)(=O)c3ccccc3)ccc2O1,-83,i
SMILES,Pf Dd2 inh,C diff growth
C[C@H]1CN([C@@H](C)CO)C(=O)c2cc(NC(=O)Nc3ccc(C(F)(F)F)cc3)ccc2O[C@@H]1CN(C)C(=O)Nc1cccc2ccccc12,-95,i
C[C@@H]1CCCCO[C@@H](CN(C)C(=O)NC2CCCCC2)[C@@H](C)CN([C@@H](C)CO)C(=O)c2cc(NC(=O)c3ccccc3)ccc2O1,i,i
C[C@H]1CN([C@@H](C)CO)C(=O)c2cc(NC(=O)Cc3cn(C)c4ccccc34)ccc2O[C@H]1CN(C)CC1CC1,i,i
CN(C)C(=O)c1ccc(-c2ccccc2[C@@H]2[C@@H](C#N)N(C(=O)C3CCC3)[C@H]2CO)cc1,i,i
C[C@@H]1CN([C@@H](C)CO)S(=O)(=O)c2ccc(-c3cncnc3)cc2O[C@H]1CN(C)C(=O)C1CCC1,i,i
C[C@H]1CN([C@@H](C)CO)C(=O)c2cc(NC(=O)Cc3cn(C)c4ccccc34)ccc2O[C@@H]1CN(C)CC1CC1,-83,i
